Results filed as inconclusive are left out. Activity calls are given as the source filed them. The call rests on the fitted dose curve; in most records, active means well fitted inhibition curve with a large enough effect; inconclusive means small, poorly fitted or top-dose-only effect; inactive means flat fitted curve, though single readings scatter.
What follows are compounds tested against Calcium and integrin-binding protein 1 (Homo sapiens) (UniProt Q99828) (assay: Primary qHTS for Identification of Calcium Integrin Binding Protein 1 (CIB1) Competitor (AID 1508620; further: top concentration of the series differs between compounds)). Conditions: CIB1-GST / FITC-alphaIIb peptide fluorescence polarization; series mostly up to 57.7 µM; activity change, negative = inhibition: at the top concentration.
How it was run: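 Fluorescence polarization competition: GST-tagged CIB1 (1 uM final) preincubated with compound 15 min at room temperature, then FITC-labelled alphaIIb peptide (100 nM final) added. After 15 min at room temperature, polarization read at Ex 480/Em 540.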
On the % scale 0 is the no-effect control and ±100 the full control effect.

Chain of Calcium and integrin-binding protein 1 (Homo sapiens) (Q99828 whole entry, looked up): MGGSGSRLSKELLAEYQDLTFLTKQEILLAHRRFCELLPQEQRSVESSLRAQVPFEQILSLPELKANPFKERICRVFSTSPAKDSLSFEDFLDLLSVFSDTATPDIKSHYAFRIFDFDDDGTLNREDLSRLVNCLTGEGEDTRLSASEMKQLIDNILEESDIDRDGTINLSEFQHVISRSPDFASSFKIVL

Compound	activity change, negative = inhibition
CC(C)C(=O)c1cn(CC(=O)COc2ccc(Oc3ccccc3)cc2)c2ccc(C(=O)O)cc12	6.11% [at 114 µM] (inactive)
C[C@@H]1O[C@@H](O[C@H]2[C@H](O[C@H]3[C@H](O[C@H]4CC[C@@]5(C)C(CC[C@]6(C)C5CC=C5[C@@H]7CC(C)(C(=O)O)C[C@@H](O)[C@]7(C)CC[C@]56C)[C@@]4(C)CO)O[C@H](C(=O)O)[C@@H](O)[C@@H]3O)O[C@H](CO)[C@H](O)[C@@H]2O)[C@H](O)[C@H](O)[C@H]1O (stereo partly specified)	-1.51% [at 30.2 µM] (inactive)
C=C[C@@]1(C)CC(=O)C2[C@](C)(O1)[C@@H](OC(C)=O)[C@@H](O)[C@H]1C(C)(C)CCC[C@]21C (stereo partly specified)	1.14% [at 30.2 µM] (inactive)
COc1cc(/C=C/C(=O)O[C@H]2[C@H](OC(=O)/C=C/c3cc(OC)c(O)c(OC)c3)O[C@H](CO[C@@H]3O[C@H](CO)[C@@H](O)[C@H](O)[C@H]3O)[C@@H](O)[C@@H]2O)ccc1O	1.99% [at 30.2 µM] (inactive)
CCC/C=C/C(=O)O[C@H]1CC(C)(C)CC2[C@]13[C@H](O)O[C@@]21CCC2[C@@]4(C)CC[C@H](O[C@@H]5O[C@H](C(=O)O)[C@@H](O)[C@H](O[C@@H]6O[C@H](CO)[C@H](O)[C@H](O)[C@H]6O[C@@H]6O[C@@H](C)[C@H](O)[C@@H](O)[C@H]6O[C@@H]6OC[C@](O)(CO)[C@H]6O)[C@H]5O[C@@H]5O[C@H](CO)[C@H](O)[C@H](O)[C@H]5O)C(C)(C)C4CC[C@@]2(C)[C@]1(C)C[C@H]3OC(C)=O (stereo partly specified)	-7.58% [at 12.4 µM] (inactive)
CN1C(=O)c2ccccc2NC(=O)[C@]12O[C@@H]2c1cccc(O)c1	-7.54% [at 114 µM] (inactive)
OC[C@H]1O[C@@H](OCCc2ccc(O)cc2)[C@H](O)[C@@H](O)[C@@H]1O	-1.89% [at 114 µM] (inactive)
COC1=CC(=O)C[C@@H](C)[C@]12Oc1cc(OC)cc(OC)c1C2=O	2.85% (inactive)
CC1=C2C3OC(=O)C(C)C3(O)CCC2(C)CCC1=O (stereo unspecified)	-2.64% [at 114 µM] (inactive)
C=CC1(C)CC(OC(=O)C(=C)C(O)COC(C)=O)C(C(=C)C(=O)OC)C(O)C1C(=C)CO (stereo unspecified)	-3.86% (inactive)
OCC1=CC[C@@H]2C=CO[C@@H](O[C@@H]3O[C@H](CO)[C@@H](O)[C@H](O)[C@H]3O)[C@H]12	-2.94% (inactive)
C1CCN2CC3C[C@@H](CN4CCCC[C@@H]34)[C@H]2C1	3.88% [at 114 µM] (inactive)
CCC(CCO[C@@H]1O[C@H](CO[C@H]2OC[C@](O)(CO)[C@H]2O)[C@@H](O)[C@H](O)[C@H]1O)C(C)(C)O (stereo partly specified)	5.23% (inactive)
COC(=O)C[C@@H]1C(C(=O)O)=CO[C@@H](O[C@@H]2O[C@H](CO)[C@@H](O)[C@H](O)[C@H]2O)/C1=C\COC(=O)/C=C\c1ccccc1	0.766% (inactive)
C=C/C=C/[C@@H]1OC[C@H](/C=C/C=C/C)[C@H]1O	0.116% [at 228 µM] (inactive)
N#CC1C(=O)Nc2scc(-c3ccc(-c4ccccc4O)cc3)c2C1=O (stereo unspecified)	-4.82% [at 114 µM] (inactive)
CCn1cc(C2=NOC(C(=O)Nc3c(C)n(C)n(-c4ccccc4)c3=O)C2)c(C)n1 (stereo unspecified)	1.28% [at 114 µM] (inactive)
COc1cc(C2Oc3c(OC)cc(CCCO[C@@H]4O[C@H](CO)[C@@H](O)[C@H](O)[C@H]4O)cc3C2CO)ccc1O (stereo partly specified)	-7.26% (inactive)
C[C@@H]1C[C@H](O[C@@H]2O[C@H](CO[C@@H]3OC[C@](O)(CO)[C@H]3O)[C@@H](O)[C@H](O)[C@H]2O)CC(C)(C)[C@H]1/C=C/[C@@H](C)O	-0.584% (inactive)
C=C1CC2[C@]3(C)C(=C(O)C(=O)[C@@]2(C)[C@]2(C(=O)OC)C(=O)C(C)OC(=O)[C@@]12C)C(C)(C)C(=O)CC3O (stereo partly specified)	-4.56% (inactive)
COc1cc([C@H]2OC[C@]3(OC(C)=O)[C@@H](c4ccc(O[C@@H]5O[C@H](CO)[C@@H](O)[C@H](O)[C@H]5O)c(OC)c4)OC[C@H]23)ccc1O	-1.4% [at 30.2 µM] (inactive)
C[C@@]12C[C@]3(O)O[C@H](O1)[C@]1(COC(=O)c4ccccc4)[C@H]3C[C@@]12O[C@@H]1O[C@H](COC(=O)c2ccccc2)[C@@H](O)[C@H](O)[C@H]1O	4.37% (inactive)
C=C(C(=O)OC)C1CCC2(C)C(O[C@@H]3O[C@H](CO)[C@@H](O)[C@H](O)[C@H]3O)CC(=O)C(C)C2C1O (stereo partly specified)	0.12% (inactive)
C=C1CC2(C(=O)O)CC1CCC2C1(C)CCCC2(C)C(=O)OC(O)C21 (stereo unspecified)	0.0111% (inactive)
CC(C)CC(=O)OC[C@H]1O[C@@](COC(=O)CC(C)C)(O[C@H]2O[C@H](CO)[C@@H](O)[C@H](O)[C@H]2O)[C@@H](OC(=O)CC(C)C)[C@@H]1OC(=O)CC(C)C	2.44% [at 30.2 µM] (inactive)
O=C(O)Cc1nn(Cc2nc3cc(C(F)(F)F)ccc3s2)c(=O)c2nccnc12	1.21% [at 114 µM] (inactive)

Reference: PubChem BioAssay (NCATS)
